Test results from PubChem BioAssay AID1159580 (chemical genetic matrix, 2015).
About 2,000 (36%) of roughly 5,500 compounds were called active. Another 18% or so got no clear call; they are omitted. Cut-off read from the data, not from the text of the source: active = normalized growth mostly below about 0.91 (no sharp cut-off); inconclusive = no clear call, values can overlap the other calls; inactive = mostly above about 0.92. This is one part of the list.

Assay: chemical genetic growth profiling, strain panel (AID 1159580);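 note: tested at 20 µM; growth read once vehicle control cultures reached saturation at 30 °C; 1 = growth at the plate median or of vehicle wells; lower values mean less growth of the strain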
Settings: S. cerevisiae deletion strains, growth OD

Measured: normalized growth

CC(=O)Oc1cccc(C(=O)O)c1OC(C)=O
inactive: locus YAL013W, strain DEP1, hits give low values 1.01 | locus YBR021W, strain FUR4, hits give low values 0.987 | locus YBR229C, strain ROT2, hits give low values 1 | locus YCL029C, strain bik1, hits give low values 1 | locus YDL035C, strain GPR1, hits give low values 1.03 | locus YDL074C, strain BRE1, hits give low values 1.01 | locus YDL101C, strain DUN1, hits give low values 1.01 | locus YDL134C, strain PPH21, hits give low values 1.01 | locus YDL185W, strain tfp1, hits give low values 1.02 | locus YDL192W, strain arf1, hits give low values 1.02 | locus YDR101C, strain arx1, hits give low values 0.985 | locus YDR162C, strain NBP2, hits give low values 1.02 | locus YDR318W, strain mcm21, hits give low values 1.01 | locus YDR388W, hits give low values 1.01 | locus YDR502C, strain sam2, hits give low values 1 | locus YEL061C, strain CIN8, hits give low values 1.01 | locus YER110C, hits give low values 1.02 | locus YER155C, strain BEM2, hits give low values 1 | locus YER167W, strain BCK2, hits give low values 1.01 | locus YGL078C, strain dbp3, hits give low values 1.01 | locus YGL086W, strain mad1, hits give low values 0.997 | locus YGL248W, strain PDE1, hits give low values 1.01 | locus YGR078C, strain PAC10, hits give low values 1.01 | locus YGR135W, strain pre9, hits give low values 1.04 | locus YGR252W, strain gcn5, hits give low values 1 | locus YHR030C, strain SLT2, hits give low values 1.01 | locus YHR079C, strain IRE1 (second series), hits give low values 1.01 | locus YHR094C, strain hxt1, hits give low values 1.01 | locus YHR129C, strain ARP1, hits give low values 1.01 | locus YHR200W, strain rpn10, hits give low values 1.02 | locus YIL066C, strain RNR3, hits give low values 1.01 | locus YIL073C, strain SPO22, hits give low values 1.05 | locus YIL125W, strain kgd1, hits give low values 1.01 | locus YIR030C, strain dcg1, hits give low values 1.01 | locus YJL095W, strain BCK1, hits give low values 1.01 | locus YJL134W, strain LCB3, hits give low values 1 | locus YJL168C, strain set2, hits give low values 1.02 | locus YJL187C, strain SWE1 (second series), hits give low values 1.01 | locus YJR043C, strain POL32, hits give low values 1.01 | locus YJR075W, strain HOC1, hits give low values 1.03 | locus YKL009W, strain mrt4, hits give low values 1.03 | locus YKL068W, hits give low values 1.01 | locus YKL085W, strain MDH1 (second series), hits give low values 1.07 | locus YKL085W, strain MDH1, hits give low values 1.07 | locus YKL190W, strain CNB1, hits give low values 1.01 | locus YKR001C, strain vps1, hits give low values 1.01 | locus YLR039C, strain RIC1, hits give low values 1.02 | locus YLR058C, strain SHM2, hits give low values 1.01 | locus YLR102C, strain apc9, hits give low values 1.01 | locus YLR262C, strain YPT6, hits give low values 1.02 | locus YLR268W, strain sec22, hits give low values 1 | locus YLR330W, strain CHS5, hits give low values 1.01 | locus YLR342W, strain FKS1 (second series), hits give low values 1.04 | locus YLR371W, strain rom2, hits give low values 1 | locus YLR418C, strain cdc73, hits give low values 1.01 | locus YML016C, strain PPZ1, hits give low values 1.01 | locus YML032C, strain rad52, hits give low values 1.02 | locus YML124C, strain tub3, hits give low values 1.02 | locus YMR078C, strain ctf18, hits give low values 1.02 | locus YMR223W, strain ubp8, hits give low values 1.04 | locus YMR307W, strain GAS1, hits give low values 1.07 | locus YNL067W, strain RPL9B, hits give low values 1.01 | locus YNL153C, strain GIM3, hits give low values 0.997 | locus YNL233W, strain BNI4, hits give low values 1 | locus YNL250W, strain rad50, hits give low values 1.04 | locus YNL271C, strain bni1, hits give low values 1.01 | locus YNL298W, strain CLA4, hits give low values 1.02 | locus YNL307C, strain MCK1, hits give low values 1.02 | locus YNL322C, strain KRE1, hits give low values 1.01 | locus YNR052C, strain pop2, hits give low values 1.01 | locus YOL006C, strain TOP1, hits give low values 1.06 | locus YOL147C, strain pex11, hits give low values 1.01 | locus YOR061W, strain CKA2, hits give low values 1.01 | locus YOR069W, strain VPS5, hits give low values 1.01 | locus YOR136W, strain idh2, hits give low values 1.01 | locus YOR144C, strain elg1, hits give low values 1.01 | locus YOR184W, strain ser1, hits give low values 1.02 | locus YOR316C, strain cot1, hits give low values 1.01 | locus YPR119W, strain clb2, hits give low values 1.01 | locus YPR141C, strain kar3, hits give low values 1 | locus YPR163C, strain tif3, hits give low values 1.01 | locus YPR167C, strain met16, hits give low values 1.01 | strain wtn01, hits give low values 1.01
